# Test results: the supplement of paper PMC6555819
# Columns and labels:
# Assay in all cases: PBM binding z-score (relative to random genomic background probes); higher = stronger binding; sequences stand for … in GC…GCGATTGACAGCGTAGAATGAAGG
# [1] = system: FXR:RXRa (NR concentration 270 nM, RXRa partner concentration 90 nM)
# Outline: (§1)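 Each nuclear receptor dimer, without ligand, was incubated for 1 h on custom Agilent 4×180K protein-binding microarrays. Binding was detected with antibodies against each partner (one per run), and scanned fluorescence was regression-normalized. The binding z-scores are referenced to random human genomic background probes.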
# [2] = system: LXRa:RXRa (NR concentration 270 nM, RXRa partner concentration 90 nM)
# Outline: as §1
# [3] = system: LXRa homodimer (NR concentration 270 nM)
# Outline: as §1
# [4] = system: LXRb:RXRa (NR concentration 270 nM, RXRa partner concentration 90 nM)
# Outline: as §1
# [5] = system: LXRb homodimer (NR concentration 270 nM)
# Outline: as §1
# [6] = system: PPARa:RXRa (NR concentration 270 nM, RXRa partner concentration 90 nM)
# Outline: as §1
# [7] = system: PPARg:RXRa (NR concentration 180 nM, RXRa partner concentration 90 nM)
# Outline: as §1
# [8] = system: PPARg:RXRa 270nM:90nM, anti-RXR (NR concentration 270 nM, RXRa partner concentration 90 nM)
# Outline: as §1
# [9] = system: PPARg:RXRa 30nM:10nM, anti-RXR (NR concentration 30 nM, RXRa partner concentration 10 nM)
# Outline: as §1
# [10] = system: PPARg:RXRa 90nM:30nM, anti-RXR (NR concentration 90 nM, RXRa partner concentration 30 nM)
# Outline: as §1
Sequence,PBM binding z-score [1],PBM binding z-score [2],PBM binding z-score [3],PBM binding z-score [4],PBM binding z-score [5],PBM binding z-score [6],PBM binding z-score [7],PBM binding z-score [8],PBM binding z-score [9],PBM binding z-score [10]
ACTATTAGTTGAGACGAGGGCAACCCATAGGTTG,0.567,-0.017,-0.102,0.0689,0.34,0.296,0.846,0.162,0.398,0.326
ACTATAAGTTGACTTAGGGCAACCGATACGACGC,0.483,0.919,0.287,0.215,0.348,0.427,1.23,0.205,0.44,0.54
AGAACGAGGGCAATGAGGTGATAGCACGGGTGGC,0.341,0.494,-0.43,-0.215,-0.118,1.72,1.75,1.46,-0.142,0.347
GCTAGTTGGTCAGTAAAAGGTAACACACCGGTCG,0.0852,0.248,0.0445,0.107,-0.224,0.694,0.783,0.945,0.0648,0.29
ATCTCTAGGTAACCAAGTTGAGTGAATGCCGAAC,0.189,0.0773,0.252,0.0776,0.391,0.54,0.337,0.316,-0.0449,0.238
ACTCGGAGGACAAAGGTTAGAGCTACGCCAGTGA,0.928,1.08,0.0666,0.618,-0.716,2.93,4.75,5.11,3.29,5.35
TTACCAAGGTGAGCTGAGGTCGTTTATCCAACTC,2.17,1.37,-0.142,0.978,-0.227,1.61,-0.0022,0.829,-0.0958,0.644
CCGACTGGGGCAGAAAGGTTACTATACCATCCGG,-0.369,-0.0108,-0.29,0.722,-1.04,1.5,1.63,2.14,0.485,1.52
ATCTCTAGGTAGCAAGTTCAGTGAAAGAGAGGAC,0.337,0.333,0.238,0.0819,0.153,0.475,0.327,0.887,0.0265,0.756
TAGCCTAGTTCATGGGCCAGTATACCACGCGAAC,0.00503,0.504,-0.133,0.304,-0.689,0.867,0.6,0.24,-0.416,0.104
GGAACGAGGGCATTCGTGTTGATAGCATGGCGAT,0.778,0.372,-0.449,0.152,-0.674,1.39,0.763,0.768,-0.395,0.413
ATATGTAGGATAAGGGTCATTCAGGTTGGTTCGC,3.71,4.09,2.42,3.73,1.19,5.39,9.65,8.92,10.3,10
